# Source: PMC4336329 (PLoS ONE, 2015)
# Out of some 310,000 compounds screened, about 14,000 (4.5%) showed an effect of 50% or more. The effect is printed as a negative number. What follows is part of a selection rich in strong results, with near analogues and random picks from the rest.
# Target: human ether-à-go-go-related gene (hERG) potassium channel (human, UniProt Q12809)
# Assay: primary screen, population patch clamp on CHO cells stably expressing hERG; higher = less effect of the substance
# 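Further: peak tail current of the secondary pulse compared with the same well before compound.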
# human ether-à-go-go-related gene (hERG) potassium channel, sequence (Q12809 whole entry, looked up): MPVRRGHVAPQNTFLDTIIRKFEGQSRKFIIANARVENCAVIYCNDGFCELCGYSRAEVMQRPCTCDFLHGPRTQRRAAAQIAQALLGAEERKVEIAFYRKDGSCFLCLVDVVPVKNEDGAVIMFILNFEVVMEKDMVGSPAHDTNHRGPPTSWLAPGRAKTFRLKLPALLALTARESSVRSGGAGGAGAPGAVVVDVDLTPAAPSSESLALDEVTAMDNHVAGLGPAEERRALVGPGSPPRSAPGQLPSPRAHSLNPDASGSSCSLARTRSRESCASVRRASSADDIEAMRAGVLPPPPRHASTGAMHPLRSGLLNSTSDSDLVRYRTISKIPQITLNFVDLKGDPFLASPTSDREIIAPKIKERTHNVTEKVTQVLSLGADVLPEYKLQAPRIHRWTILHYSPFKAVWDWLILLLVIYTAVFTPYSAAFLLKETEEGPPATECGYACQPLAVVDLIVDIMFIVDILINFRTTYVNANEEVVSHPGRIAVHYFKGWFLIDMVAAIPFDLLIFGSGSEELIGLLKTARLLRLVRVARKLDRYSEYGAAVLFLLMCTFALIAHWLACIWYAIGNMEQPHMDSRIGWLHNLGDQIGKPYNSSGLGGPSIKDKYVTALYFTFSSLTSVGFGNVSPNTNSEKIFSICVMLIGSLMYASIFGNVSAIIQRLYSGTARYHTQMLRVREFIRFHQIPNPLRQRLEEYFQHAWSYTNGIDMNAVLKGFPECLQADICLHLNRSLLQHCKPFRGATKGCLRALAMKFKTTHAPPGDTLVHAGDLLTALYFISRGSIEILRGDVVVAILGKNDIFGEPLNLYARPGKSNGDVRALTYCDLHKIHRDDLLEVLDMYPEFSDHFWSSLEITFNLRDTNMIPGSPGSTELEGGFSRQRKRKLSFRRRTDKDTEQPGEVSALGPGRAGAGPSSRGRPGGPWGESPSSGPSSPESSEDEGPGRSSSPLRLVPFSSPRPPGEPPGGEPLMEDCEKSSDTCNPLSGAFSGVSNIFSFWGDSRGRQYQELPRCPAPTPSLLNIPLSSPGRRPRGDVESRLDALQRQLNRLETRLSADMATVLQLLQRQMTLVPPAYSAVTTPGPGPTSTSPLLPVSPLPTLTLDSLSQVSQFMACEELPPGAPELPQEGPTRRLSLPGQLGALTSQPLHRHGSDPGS
row,Compound,"hERG current change (%, negative = inhibition) at 10uM [%]"
1,Cc1ccc(C(C(=O)NCc2ccc(F)cc2)N(C(=O)c2csnn2)C2CC2)cc1 (stereo not shown),-19.3
2,Cc1ccc(C)n1-c1cccc(S(=O)(=O)N2CCOCC2)c1,7.55
3,CN1CCN(CCOc2ccc(-c3ccccc3)cc2)CC1.Cl,-56.3
4,O=C(c1ccc(F)cc1)N1CCCC(N2CCN(Cc3ccc4c(c3)OCO4)CC2)C1 (stereo not shown),-22.2
5,C/C(=N/OCc1ccc(Br)cc1)c1ccccn1,6.29
6,O=C(COC(=O)c1ccccc1)Nc1cccc(S(=O)(=O)N2CCOCC2)c1,-26.5
7,CN(C)CCCNCC(=O)Nc1ccc(Cl)cc1C(=O)c1ccccc1.O=C(O)C(=O)O,-69
8,CCCNC(=S)Nc1ccc(Oc2ccccc2)cc1,-10.8
9,O=C(c1csc2c1CCCC2)N1CCN(c2ccccc2)CC1,-14.8
10,Cn1c(/C(C#N)=C2/CCCCCN2)nc2ccccc21,-12.5
11,Cc1cccc(Nc2ncnc3onc(-c4ccc(F)cc4)c23)c1C,-4.56
12,COc1cccc(C(=O)Nc2ccc(-n3nncc3C(C)(C)C)cc2)c1,-60.5
13,COCC(=O)Nc1nnc(COc2ccc(Cl)cc2)s1,-0.556
14,CCCOc1ccc(N2C(=O)CC(SC(=NCC)NCC)C2=O)cc1 (stereo not shown),11.9
15,COc1cc(CNCc2cccnc2)ccc1OCc1ccccc1.Cl,-21.8
16,Cc1sc2nc(CN3CCCC3)nc(NCc3ccncc3)c2c1C,-69.1
17,Cc1ccc(S(=O)(=O)N(Cc2ccc(Cl)cc2)c2ccccc2C(=O)NCc2ccco2)cc1,-10.8
18,CCCCC(=O)Nc1cccc(NC(=O)c2ccc3c(c2)OCO3)c1,6.43
19,O=[N+]([O-])c1ccc(N(CC2CO2)S(=O)(=O)c2ccccc2)cc1 (stereo not shown),-43.9
20,CN1CCN(C(=O)c2ccc(CSc3nc4ccncc4n3Cc3ccc(F)cc3)cc2)CC1,0.727

row,Compound,"hERG current change (%, negative = inhibition) at 10uM [%]"
1,O=[N+]([O-])c1cccc(S(=O)(=O)Nc2ccc(S(=O)(=O)Nc3nccs3)cc2)c1,13.9
2,CC1CCN(S(=O)(=O)c2ccc3c(c2)N(CC(=O)NCCCN2C(C)CCCC2C)C(=O)CO3)CC1 (stereo not shown),17.3
3,CCCc1cc(=O)n2nc(N3CCC(C(=O)NCc4ccc(C)o4)CC3)sc2n1,-61.6
4,COc1ccccc1NS(=O)(=O)c1ccc2c(c1)NC(=O)CC(=O)N2,14.5
5,COc1cccc(C(=O)NNC(=O)C2CCCO2)c1 (stereo not shown),15.3
6,Cc1cc(OCC(=O)NCc2ccccn2)c2c(C)cc(=O)oc2c1,-7.15
7,Cc1nc(SCC(=O)N2CCCCCC2)[nH]c(=O)c1C,19.5
8,COc1ccc(CC(=O)NCc2nnc(SCC(=O)Nc3ccc(OC)cc3)n2C)cc1,4.08
9,Cc1nc2cc(-c3cccc(F)c3)nn2c(C)c1CCC(=O)N1CCC2(CC1)OCCO2,-37.5
10,CC(NCC(O)COCCC12CC3CC(CC(C3)C1)C2)c1ccccc1.Cl (stereo not shown),-53.8
11,C/C(=N\OCC(=O)Nc1ccccc1C(C)(C)C)c1ccc2c(c1)OCCO2,-10.9
12,COc1ccc(/C=N/NC(=O)c2ccc(C)cc2)cc1CN1CCN(c2ccc(F)cc2)CC1,-69.8
13,O=C(CCC(=O)N1CCCC1)Nc1ccc([N+](=O)[O-])cc1,-1.25
14,O=S(=O)(c1ccccc1)c1nc(-c2ccccc2)oc1NCc1cccnc1,8.28
15,COc1ccc(CNC(=O)C2CCN(c3nn4c(=O)cc(C)nc4s3)CC2)cc1,-4.51
16,Cc1cc(/C=N/NC(N)=O)c(C)n1-c1ccc(F)cc1,-2.06
17,O=C(NCc1ccc2c(c1)OCO2)c1ccc(Br)s1,6.32
18,O=C(c1ccc(OC2CCN(CCO)CC2)cc1)N1CCCC1,18.1
19,COc1ccc(/C=C2/CCc3ccccc3C2=O)cc1OC,-19.8
20,CN(C(=O)c1cccc(N2C(=O)C3C4C=CC(C4)C3C2=O)c1)C1CCCCC1 (stereo not shown),0.921
